# Reference: the OligoGym collection
# Molecular target: PEG10
# Test: pooled miR-30 sensor sort-seq; sequence = guide strand
# Conditions: shRNA
row,Sequence,sensor-assay potency score (higher = more potent)
1,TTAAGTTGTTGATCTCTTCAGA,-0.104
2,TTGATCTCTTCAGAGAGCTCGT,0.178
3,TTGCCATCGAACTTCTCTGGGA,-0.275
4,TGCAATGTGAGGCAACACCAGC,-1.84
5,TCAACTGAGAAATCCCTGGTGC,0.598
6,TTCCACTTGCTCTCGAAGGGTG,-0.417
7,TTTGGCAACCTCTCGCCTCTGA,-0.158
8,TTCTCTGGGAGGTCTTCTGGGC,-0.944

# Molecular target: PEG3
# Test: as above
# Conditions: shRNA
row,Sequence,sensor-assay potency score (higher = more potent)
1,TTCTTCTACCTGAATCTCTTGA,0.127
2,TTATAGTATGACTCTTCTGAGA,-1.1
3,TTTGTCATCAGGGTCATCCTTC,0.301
4,TTGATCGTGAATCGAGCCCTTC,-0.255
5,TTCACTGACAGCCACACTGTGG,-0.755
6,TTGTGTTGAGGTCTTCGCTGGT,0.119
7,TTATCATCTGACATTCTGGGGA,0.23
8,TTGATCTTCACCTTCTTCTGGG,0.701
9,TAATCTCTCTGATACTCGCTGA,-0.226
10,TTTCTTTTTAGCACGAGCCTTC,-0.635
11,TTCAATGAAATGTCCTTCCAGT,0.297
12,ATAACCTCTAGCATGAATCTTC,-0.113

# Molecular target: PELI3
# Test: as above
# Conditions: shRNA
row,Sequence,sensor-assay potency score (higher = more potent)
1,TGGAACATGTCTGTGTCGCTAT,0.131
2,ATCATGTTCTCTGTGGAGCGGC,-0.826
3,TCTGTGTCGCTATCATGTGTAT,-0.903
4,TATCATGTGTATACTCCACTAT,-0.135
5,ATTGGTGGTCAGTCCATCCATC,-0.798
6,TTGCTAGAGGCATCGAAGCCAG,-0.912
7,TACACATTCCCACAGACCGAGA,-1.66
8,ATCATGTGTATACTCCACTATG,-1.35
9,AAGTCAATCATGTTCTCTGTGG,-0.484
10,TCAATCATGTTCTCTGTGGAGC,-0.446
11,TGTATACTCCACTATGACCGAG,-0.429
12,TGTCTGTGTCGCTATCATGTGT,-0.284

# Molecular target: PEX11G
# Test: as above
# Conditions: shRNA
row,Sequence,sensor-assay potency score (higher = more potent)
1,CAGAACTCCACCAACCAGCTGG,-1.04
2,TTAGTGTAGACAAACATGGCCA,-0.26
3,AAGAGTCGCAAGATGGTCCTGC,0.55
4,AACCAGAACTCCACCAACCAGC,-1.17
5,TAGACAAACATGGCCAGGTCAT,-0.9
6,TTTCAGCAGCATCCACAGGGAC,-0.746
7,TGGACACCACCAACAGACGTGT,-1.09
8,TTCAGCAGCATCCACAGGGACC,-1.68
